Our source for the max response values is PubChem BioAssay AID2314 (National Center for Advancing Translational Sciences (NCATS), 2010).

“And” between values parts separate entries of the source, which are not always exact repeats. Equal entries are not always repeated. The campaign covered roughly 300,000 compounds. About 37,000 (12%) were called active. Cut-off read from the data, not from the text of the source: active = max response mostly above about 13% (no sharp cut-off); inactive = mostly below about 14%. Shown is part of a subset that was picked to be rich in actives.

The test is described as follows: Cycloheximide Counterscreen for Small Molecule Inhibitors of Shiga Toxin. Note: read at 38.3 µM for the half of the compounds with a filed dose; 0% is about no effect. Particulars: cell reporter, cycloheximide protein synthesis inhibition counterscreen; hits give high values. A general note: Counterscreens check selectivity or assay interference.
Take `CCC1Sc2ccc(S(=O)(=O)CCC(=O)NCc3cccs3)cc2NC1=O` (stereo not drawn): the max response was 15.6% (inactive).
In the case of `CCOc1ccc(/C(O)=C2\C(=O)C(=O)N(c3ccc(OC)cc3)C2c2ccccc2[N+](=O)[O-])cc1` (stereo not drawn), the max response was 45.2% (active).
Turning to `CCOC(=O)c1ccccc1NC(=O)COC(=O)CCC(=O)N1CCOCC1`, the max response is -1.15% (inactive).
In the case of `CN(CCC(=O)Nc1cc(S(=O)(=O)N(C)C)ccc1Cl)CC(=O)Nc1ccc(F)cc1`, the max response is -1.74% (inactive).
The result for `Cc1cccc(CCNC(=O)Cn2ncc3c([nH]c4ccc(C)cc43)c2=O)c1` reads -2.84% (inactive); that for `COCCNC(=S)c1ccc(OC)cc1`, 5.78% (inactive); that for `Cc1ccc(NC(=O)Nc2cccc(C(F)(F)F)c2)nc1`, 9.81% (inactive).
`O=C(NCCOc1ccccc1F)Nc1ccc(Br)cc1`: the max response was 41.8% (active).
As for `CCC(C)NC(=O)CCCc1ccccc1` (stereo not drawn), the max response is 27.2% (active).
With `CC(C)NC(=S)NN=C1CCCCCCCCCCC1` the figure was 16.4% (inactive).
The result for `CCCCCNC(=O)C1c2ccccc2Oc2ccccc21` reads -1.28% (inactive).
In the case of `COc1ccc(NC(=O)c2ccc(OC)cc2)cc1`, the max response is 45.1% (active).
With `CCCCN(CCCC)CCNC(=O)CN1C(=O)COc2ccc(S(=O)(=O)N3CCOCC3)cc21` the figure was -2.14% (inactive); with `CCC1(CC)C(=O)C2=C3C1[C@H](C(=O)OC)C=C(C(=O)OC)C[C@H]3[C@H]1C(=O)N(Cc3ccccc3)C(=O)[C@H]1[C@H]2C` (stereo partly drawn), -3.02% (inactive); with `Cc1cccc(NC(=O)c2cc([N+](=O)[O-])ccc2N2CCN(C)CC2)c1`, -4.47% (inactive).
On to `O=C(CCC(=O)c1cccs1)NC1CCCCCC1`, for which the max response is 21.2% (active).
Regarding `CCCCCc1ccc(-c2ccc(C(=O)O)cc2)nc1`, the max response was 79.8% (active).
On to `COc1ccccc1CN1CCCC(N2CCN(c3ccc(F)cc3)CC2)C1` (stereo not drawn), for which the max response was 0.35% (inactive).
Regarding `O=C(Nc1ccn(Cc2ccccc2)n1)c1cccc(F)c1`, the max response is 39% (active).
With `Cc1onc(C(=O)NCc2ccc(F)cc2)c1[N+](=O)[O-]`, the max response was 4.59% (inactive).
With `COc1ccc(/C=C/c2noc(-c3ccccc3OC(C)=O)n2)cc1` the figure was 19% (active); with `Cc1cc(NC(=O)CCC(=O)N(CC(=O)NC2CCCC2)c2ccc(F)cc2)no1`, -7.13% (inactive).
With `CCOC(=O)C1CCN(C(=O)COc2cccc3ccccc23)CC1`, the max response is 21.6% (active).
In the case of `COCCNC(=O)c1ccc(Cn2c(SCC(=O)NCC3CCCO3)nc3ccc(Br)cc3c2=O)cc1` (stereo not drawn), the max response is -4.2% (inactive).
Consider `CCC1CCCCN1CCCNC(=O)c1cc2c(Cl)nc3ccccc3c2s1` (stereo not drawn), for which the max response was -11.5% (inactive).
For the compound `CCCN(CCC)c1ccc(C(O)c2nnc(-c3ccccc3)o2)cc1` (stereo not drawn), the max response is 26.9% (inactive).
With `Cc1ccc(Cl)c(OCC(=O)NN2CCN(C)CC2)c1`, the max response was -2.49% (inactive).
For `COC(=O)CCc1sc(Nc2ccc(Br)cc2)nc1-c1ccc(OC)cc1`, the max response is 11.1% (inactive).
For `COc1ccc(S(=O)(=O)n2nc(C)c(S(=O)(=O)N3CCOCC3)c2C)cc1`, the max response was -1.99% (inactive).
In the case of `COc1cccc(-c2nnc(NC(=O)c3ccc(S(=O)(=O)N(CC(C)C)CC(C)C)cc3)o2)c1`, the max response is -5.08% (inactive).
As for `C=CCn1c(SCc2ccccc2)nc2c1c(=O)[nH]c(=O)n2C`, the max response is -1.99% (inactive).
With `N#Cc1c(-c2ccccc2)nc(SCc2ccc([N+](=O)[O-])cc2)[nH]c1=O` the figure was -1.84% (inactive).
With `Cn1c(=NC(=O)c2ccco2)sc2cccc(F)c21` the figure was 72.9% (active).
For the compound `COc1ccc(CCNC(=O)C2CCCN(S(=O)(=O)c3ccc(OC)cc3)C2)cc1` (stereo not drawn), the max response is -5.86% (inactive).
As for `Cc1ccc(Nc2nc(C)cc(C)c2C(N)=O)cc1`, the max response was -4.97% (inactive).
Turning to `Cc1ccc(C(C)C)cc1OCC(=O)Nc1ccccc1N1CCCC1`, the max response is -0.789% (inactive).
Regarding `COc1ccc(/C(N)=N/OC(=O)CCCc2ccccc2)cc1`, the max response was 44.3% (active).
As for `C=CCN1CCN(C(=O)CCCc2ccccc2)CC1`, the max response is 1.1% (inactive).
Turning to `CC(=O)Nc1cccc(-c2nc3ccccc3s2)c1C`, the max response was 23.7% (active).
The result for `Cc1ccccc1CNC(=O)CCC(=O)N1Cc2ccccc2Oc2ncccc21` reads -2.36% (inactive); that for `Cc1nn(CC(=O)NCCc2ccccc2)c(=O)c2cc3occc3n12`, -3.95% (inactive).
Consider `COc1ccc(SCc2noc(C(=O)NCC3CCCO3)c2C(=O)O)cc1` (stereo not drawn), for which the max response was -3.22% (inactive).
As for `Cc1ccc(C(=O)c2coc3ccc(O)c(CN(C)C)c23)cc1`, the max response is -0.656% (inactive).
Consider `COc1ccc(CCNC(=O)CSc2nnc(CNC(=O)c3cccs3)o2)cc1OC`, for which the max response is -3.82% (inactive).
For `COc1ccc(Cc2nc3ccc(C(=O)N4CCC(N(C)C)C4)cc3o2)cc1` (stereo not drawn), the max response was 7.38% (inactive).
As to `Cc1cc2ccccn2c1C(=O)c1cccc(F)c1`, the max response is -1.02% (inactive).
As to `CCc1nnc(NC(=O)CSc2nnnn2-c2cccc(C(C)=O)c2)s1`, the max response was -0.713% (inactive).
As for `O=[N+]([O-])c1ccccc1NCc1ccccc1Cl`, the max response is 0.768% (inactive).
Take `C=CCN(C(=O)Nc1ccc2c(c1)nc(C)n2C)c1ccccc1`: the max response is 32.3% (active).
As to `Cc1cccc(NC(=S)Nc2ccc(Cl)c(Cl)c2)c1`, the max response is -1.87% (inactive).
The result for `CC(=O)c1c(C)[nH]c(C(=O)OCC(=O)NCCC(C)C)c1C` reads -1.49% (inactive); that for `CC(=O)C1=C(O)C(=O)N(c2ccc(Br)cc2)C1c1ccc([N+](=O)[O-])cc1` (stereo not drawn), -1.92% (inactive); that for `CC(=O)C1C(c2ccc(Cl)cc2)NC(=O)NC1(O)C(F)(F)F` (stereo not drawn), -2.92% (inactive).
With `COc1ccc2c(C)c(CCC(=O)NC3CC3)c(=O)oc2c1C` the figure was 9.57% (inactive); with `Cc1ccc(S(=O)(=O)N(Cc2ccccc2)c2ccccn2)cc1[N+](=O)[O-]`, 2.38% (inactive).
In the case of `O=C(Nc1nnc(C2CC2)s1)c1ccccn1`, the max response was 34.9% (active).
As to `COc1ccc(CCNC(=O)C2CCCN2C(=O)Nc2ccccc2)cc1OC` (stereo not drawn), the max response is -1.21% (inactive).
Consider `COc1ccc(C(CC(=O)N2CCN(c3ccccc3)CC2)c2c(O)cc(OC)cc2OC)cc1` (stereo not drawn), for which the max response is -2.39% (inactive) and 0.819% (inactive).
Turning to `O=C(CN1CCC(NC(=O)C2CC2)CC1)Nc1ccccc1[N+](=O)[O-]`, the max response was 7% (inactive).
As for `Cc1ccc(Sc2cc(C(=O)c3ccccc3C(=O)O)ccc2[N+](=O)[O-])cc1`, the max response is -4.78% (inactive).
Regarding `Fc1ccc(-c2ccc(NCCN3CCOCC3)nn2)cc1`, the max response is 34.4% (active).
The result for `CCN(C(=O)CN1CCN(Cc2ccccc2)CC1)c1c(N)n(Cc2ccccc2)c(=O)[nH]c1=O` reads -1.94% (inactive); that for `COc1ccc(S(=O)(=O)NCCCCOc2ccc(Cl)cc2)cc1`, -3.02% (inactive).
As for `Cc1c(S(=O)(=O)NC(C)c2ccccc2)c(=O)n(C)c(=O)n1C` (stereo not drawn), the max response was 1.11% (inactive).
As to `CCOC(=O)C(CC)/C(C)=N\NC(=O)c1cccc(C)c1` (stereo not drawn), the max response is 27.9% (active).
Consider `CN(Cc1nc2ccc(F)cc2[nH]1)Cc1nc(CC2CC2)no1`, for which the max response is -0.7% (inactive).
As to `CC(C(=O)c1ccc(-c2ccccc2)cc1)[n+]1cccc(Br)c1` (stereo not drawn), the max response is -1.92% (inactive).
In the case of `CN(C)/C=N/c1cc(=O)n(C)c(=O)n1CC1CC1`, the max response was -3.74% (inactive).
Turning to `c1ccc(CSc2ncnc3c2sc2nc(N4CCOCC4)c4c(c23)CCCC4)cc1`, the max response is -3.72% (inactive).
In the case of `Cc1nc2sc(C(=O)c3ccccc3)c(N)c2c2c1CCCC2`, the max response is 20.5% (active).
Regarding `COc1ccc(NC(=O)N2CCCC(C(=O)Nc3ccccc3OC)C2)cc1` (stereo not drawn), the max response is -2.82% (inactive).
As for `O=C(Nc1ccccc1)O/N=C1\CCCCC1c1ccc([N+](=O)[O-])cc1[N+](=O)[O-]` (stereo not drawn), the max response is -0.778% (inactive).
For the compound `COc1ccccc1NC(=O)CSc1nnc(CNC(=O)c2ccccc2F)o1`, the max response is 1.71% (inactive).
On to `CCOC(=O)C1CN(S(=O)(=O)c2ccc(OC)cc2)c2cc(Cl)ccc2O1` (stereo not drawn), for which the max response was -3.3% (inactive).
With `CSc1nc2ccc(NC(=O)c3c(F)cccc3F)cc2s1` the figure was 48.4% (active); with `CC(C)Cn1c(=O)c2ccccc2n2c(CCC(=O)NCc3ccccn3)nnc12`, 15.7% (inactive); with `CCN(CC)S(=O)(=O)c1cccc(C(=O)NCC(=O)OCC(=O)NCc2ccccc2)c1`, -1.61% (inactive).
The result for `Cc1ccc(C(=O)N/C(=C/c2cccs2)C(=O)N2CCCCC2)cc1` reads 13.7% (inactive); that for `O=C(Nc1ccc(Cl)cn1)c1ccc2c(c1)OCCO2`, 37.5% (active); that for `CC(C)Nc1ccc(-n2nc3ccccc3[n+]2[O-])cc1`, 25.2% (active).
`O=C(COC(=O)c1ccc(Oc2ccccc2)cc1)Nc1nnc(-c2ccccc2)o1`: the max response was 13.5% (inactive).
With `COc1ccc(OC)c(Nc2nc(-c3ccc(O)c(O)c3)cs2)c1` the figure was 0.815% (inactive); with `CCOC(=O)C1(Cc2cccc(OC)c2)CCN(Cc2csc(C(C)=O)c2)CC1`, -2.31% (inactive).
On to `CC(C)c1ccc(N2CCN(C(=O)c3ccccc3NC(=O)/C=C(\C(=O)O)c3ccccc3)CC2)cc1`, for which the max response was 24.6% (inactive).
The result for `c1ccc(-c2nccc(-c3ccc(-n4cnc5ccccc54)cc3)n2)nc1` reads -1.84% (inactive).
As to `CCOC(=O)NN1C(=O)c2ccccc2NC1c1cccc(O)c1` (stereo not drawn), the max response was 7.43% (inactive).
The result for `COc1ccc(COCC(O)CN2CCC(C(N)=O)CC2)cc1` (stereo not drawn) reads -2.46% (inactive).
For `COC(=O)c1cc(OCC(=O)NC2CCCc3ccccc32)cc(C(=O)OC)c1` (stereo not drawn), the max response was 1.41% (inactive).
Turning to `CCCOC(=O)Nc1ccccc1C(N)=O`, the max response was -2.21% (inactive).
The result for `O=C(Nc1cccnc1)c1ccc2c(c1)OCO2` reads 19.3% (active); that for `COc1ccc(CNS(=O)(=O)c2ccc(-c3cnc(C4CC4)o3)cc2)cc1`, -0.963% (inactive).
The result for `C/C(CC(=O)Nc1cccc(C(F)(F)F)c1)=N\NC(=O)C(=O)NCC(C)C` reads -3.56% (inactive); that for `CC(=O)[C@@]12O[C@@H]1C[C@H]1[C@@H]3CC[C@H]4C[C@@H](O)CC[C@]4(C)[C@H]3CC[C@@]12C`, -5.5% (inactive); that for `Brc1ccc2nc(N3CCCC3)sc2c1`, 38.8% (active).
On to `CN1C(=O)/C(=N/OC(=O)c2ccccc2Br)c2ccccc21`, for which the max response was 3.18% (inactive).
Turning to `Nc1nc(NCCCN2CCOCC2)nc(Nc2ccccc2)c1[N+](=O)[O-]`, the max response was -2.59% (inactive).
In the case of `O=S(=O)(Nc1ccccn1)c1cccc(S(=O)(=O)c2ccc(Cl)cc2)c1`, the max response was 1.04% (inactive).
The result for `CSc1ncccc1C(=O)OCC(=O)N1CCOCC1` reads -5.04% (inactive).
